Experimental data taken from the supplement of paper PMC6555819.

Columns and labels:
Assay in all cases: PBM binding z-score (relative to random genomic background probes); higher = stronger binding; sequences stand for … in GC…GCGATTGACAGCGTAGAATGAAGG
[1] = tested on: FXR:RXRa (NR concentration 270 nM, RXRa partner concentration 90 nM)
Summary of the method: (§1)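 Custom Agilent 4×180K protein-binding microarrays carried double-stranded probes, each with a 34-nt variable region. These regions held direct-repeat seeds, single-nucleotide variants, half-site ablations and random human genomic background sequences. Ligand-free nuclear receptor dimers were incubated on the arrays for 1 h, antibodies against each partner (one per run) detected binding, and scanned fluorescence was regression-normalized. Binding z-scores take the random background probes as reference.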

[2] = tested on: LXRa:RXRa (NR concentration 270 nM, RXRa partner concentration 90 nM)
Summary of the method: as §1

[3] = tested on: LXRa homodimer (NR concentration 270 nM)
Summary of the method: as §1

[4] = tested on: LXRb:RXRa (NR concentration 270 nM, RXRa partner concentration 90 nM)
Summary of the method: as §1

[5] = tested on: LXRb homodimer (NR concentration 270 nM)
Summary of the method: as §1

[6] = tested on: PPARa:RXRa (NR concentration 270 nM, RXRa partner concentration 90 nM)
Summary of the method: as §1

[7] = tested on: PPARg:RXRa (NR concentration 180 nM, RXRa partner concentration 90 nM)
Summary of the method: as §1

[8] = tested on: PPARg:RXRa 270nM:90nM, anti-RXR (NR concentration 270 nM, RXRa partner concentration 90 nM)
Summary of the method: as §1

[9] = tested on: PPARg:RXRa 30nM:10nM, anti-RXR (NR concentration 30 nM, RXRa partner concentration 10 nM)
Summary of the method: as §1

[10] = tested on: PPARg:RXRa 90nM:30nM, anti-RXR (NR concentration 90 nM, RXRa partner concentration 30 nM)
Summary of the method: as §1

Sequence | PBM binding z-score [1] | PBM binding z-score [2] | PBM binding z-score [3] | PBM binding z-score [4] | PBM binding z-score [5] | PBM binding z-score [6] | PBM binding z-score [7] | PBM binding z-score [8] | PBM binding z-score [9] | PBM binding z-score [10]
CCTTACAGGTCACTCCAGGTTATAGCATCGGAGT | 5.51 | 7.41 | 5.05 | 5.43 | 1.27 | 4.75 | 3.81 | 3.66 | 1.52 | 2.79
AGTCAAAGTTCATCTATGTAACGTAAGATATGCT | 6.5 | 5.79 | 5.16 | 3.59 | 1.69 | 4.44 | 6.21 | 5.9 | 3.03 | 5.29
CCTACTGGGCCAAAGGTCATTGAGTCCAATGCTC | 4.97 | 5.37 | 3.87 | 4.99 | 0.584 | 6.7 | 11.6 | 9.86 | 10.1 | 10.7
CCTTACGAGTCACGAGGTTATAGCACGACGAGCG | 0.991 | 1.29 | 0.451 | 1.22 | 0.355 | 1.84 | 1.22 | 0.515 | -0.27 | 0.183
TCTTGTAGATCCATAGAGGTTAAGAAAGTGCGCT | 0.485 | 3.32 | -0.138 | 1.43 | 0.453 | 1.16 | -0.272 | 1.18 | 2.32 | 1.65
TCTGCTAGGTCAACCATGGTCAGCTAATCTGCTA | 4.32 | 3.21 | -0.0391 | 2.21 | 0.102 | 3.52 | 2.98 | 3.44 | 2.15 | 2.95
TCTGCTAGGTCAGTTGGTCAGCTTACGAGCTGCC | 0.94 | 0.456 | -0.755 | 0.14 | 0.216 | 1.29 | 0.177 | 1.69 | 0.977 | 1.39
TCTGCTAGGTCAACGATGTTCAGCTAATCTGCTA | 3 | 2.22 | -0.237 | 1.39 | -0.31 | 3.1 | 2.54 | 3.01 | 2.01 | 2.42
TGAATGATGTTATAAGATCAGGGAACGTTGCAAA | -0.318 | -0.353 | -0.0281 | -0.083 | 0.0619 | 0.0376 | 0.37 | -0.0772 | 0.598 | 0.592
TCTTGTAGATCAAACGTTAAGAAAGCCGAAGCCT | 0.211 | 0.363 | -0.0781 | 0.18 | -0.0447 | 0.988 | 0.748 | 3.17 | 3.27 | 3.48
CCTAGTTGGTCAGGAGGTCACTCACCGGATATGA | 3.08 | 2.85 | 1.57 | 2.79 | 0.66 | 3.54 | 2.76 | 3.43 | 1.11 | 2.75
AATAAAGGGTCACTAGGCCAGAGTAGGTACGAAT | 6.74 | 5.35 | 1.44 | 4.42 | 1.27 | 6.36 | 8.19 | 6.96 | 3.48 | 6.22
CCTACTGGGCCCTCAGGTCATTGATATCAACGTT | 0.913 | 0.734 | 0.835 | 1.2 | -0.368 | 1.5 | 0.069 | 1.15 | -0.276 | 0.433
CCTACTGGCCCAAAAAGGTCATTGATGCCGATAA | 3.63 | 4.47 | 3.88 | 4.4 | 1.04 | 4.74 | 1.35 | 2.89 | 0.585 | 1.93
TCTGCTAGGACAGTTGGTCAGCTAACGAGCTGCC | -0.435 | -0.527 | -0.541 | -0.91 | -0.315 | -0.722 | -0.522 | -0.161 | 0.654 | 0.296
CGTCCTAGGTCAGCAGGTCAGTGAAAGCGACGTG | 2.92 | 2.04 | 0.0283 | 1.6 | -0.603 | 3.23 | 2.32 | 3.21 | 0.151 | 1.87
CAGACTAGGTCACCGGAAGGTCAAAGTCCGCATG | 5.95 | 5.63 | 4.26 | 5.14 | 0.786 | 5.42 | 7.82 | 7.03 | 3.63 | 6.35
CGTCCAAGGTCAGCTGGTCAGTGAAAGCGACGTG | 5.24 | 3.28 | -0.407 | 2.31 | -0.208 | 3.99 | 2.08 | 2.85 | 0.432 | 1.47
CCTACTTGGCCATCAGGTCATTGATATCAACGTT | 2.95 | 1.81 | 2.06 | 2.21 | 0.454 | 2.12 | 0.623 | 1.36 | 0.665 | 1.13
CGTCCAGGGTCAAAGGTCAGTGAAGAGATGACGG | 7.97 | 6.14 | 1.67 | 6.18 | 0.58 | 7.21 | 10.5 | 8.6 | 7.61 | 8.6
GATACCGGGTCAAGGCCAGAGTACGCGTATTGAT | 4.87 | 2.87 | -0.172 | 2.45 | -1.08 | 5.08 | 5.25 | 4.57 | 1.31 | 3.21
ATCTGTAGGTAACAAGTTCAGTGAAAGAGAGGAC | 0.84 | 0.812 | 0.628 | 0.805 | 0.615 | 1.59 | 1.51 | 2.08 | 0.821 | 1.57
CCTATGAGTTGACCATAAGGGCAACCGAAGCTCG | 0.925 | 0.669 | -0.0503 | 0.247 | 0.184 | 0.685 | 0.512 | 0.342 | -0.144 | -0.218
CAAACTATGTCAAGGTCAAAGTCGGTTTGTGCCA | 4.77 | 4.95 | 4.54 | 4.26 | 1.75 | 4.65 | 4.09 | 4.7 | 2.24 | 3.82
TCTATTAGTTTAAGGGCAACCGACGAGTCCGTTT | 1.36 | 1.32 | 0.766 | 1.32 | 0.433 | 1.33 | 0.0687 | 2.32 | 3.91 | 3.18
